The sample as a whole holds a higher share of hits than the screen did.
TbREL1 inh: TbREL1 inhibition, primary screen | P86926 | TbREL1 RNA ligation, FRET fluorescence | inhibition, % at 9.66 µM | hit rate 0.49% among 89,000 | AID 1117264;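 active = inhibition above the mean inhibition across all screened compounds plus 3 SD, cut at about 11% in these data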;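 note: 0% = plate median of test wells and 100% = NSC42067 control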
Target sequence (P86926 whole entry, looked up): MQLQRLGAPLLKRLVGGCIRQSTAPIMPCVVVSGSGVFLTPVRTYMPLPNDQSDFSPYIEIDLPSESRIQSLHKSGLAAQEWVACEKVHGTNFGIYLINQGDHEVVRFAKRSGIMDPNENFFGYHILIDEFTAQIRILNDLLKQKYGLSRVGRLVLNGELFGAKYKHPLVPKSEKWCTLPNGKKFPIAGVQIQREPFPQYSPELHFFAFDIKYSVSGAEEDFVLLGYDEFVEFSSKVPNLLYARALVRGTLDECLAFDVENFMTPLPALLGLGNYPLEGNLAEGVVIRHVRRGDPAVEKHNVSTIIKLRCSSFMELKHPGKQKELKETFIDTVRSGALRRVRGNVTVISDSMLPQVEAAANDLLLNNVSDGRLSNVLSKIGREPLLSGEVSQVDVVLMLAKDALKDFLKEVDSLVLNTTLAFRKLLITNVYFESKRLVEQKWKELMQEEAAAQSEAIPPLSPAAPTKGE
TbREL1 confirm: TbREL1 inhibition, confirmation; shares compounds with TbREL1 inh; TbREL1 RNA ligation, FRET fluorescence; inhibition, % at 9.66 µM; hit rate 37% among 390; AID 1117282;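 active = mean inhibition across replicates above a set limit taken from the earlier primary screen, cut at about 11% in these data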;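 note: 0% = REL1 with substrate and DMSO and 100% = REL1 plus control inhibitor NSC42067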
* = called active by the depositor.

SMILES | TbREL1 inh | others
COCCCNC(=O)[C@@H](Cc1ccccc1)NC(=O)[C@H]1O[C@@H](n2ccc(=O)[nH]c2=O)[C@H](O)[C@@H]1O | 1.9
O=C(NNS(=O)(=O)c1ccc(F)cc1F)C1Cc2c(ccc3ccccc23)O1 (stereo not drawn) | 3.0
Cc1ccc(C(=O)CCC(=O)Nc2ncccc2O)cc1 | -1.8
Cc1ccc(S(=O)(=O)NCC2Cc3ccccc3N2S(=O)(=O)c2ccc(C)cc2)cc1 (stereo not drawn) | -2.9
O=S1(=O)c2c(cccc2N2CC[C@@H](O)C2)O[C@H]2CCN1C2 | -0.8
C=CCn1c(SCc2cccc(C(F)(F)F)c2)nnc1-c1ccc(OC)cc1 | -0.3
Cc1ccc(S(=O)(=O)N2CCN(CC(=O)NC(C)c3ccccc3)CC2)cc1 (stereo not drawn) | 1.6
CC1=NN(c2ccccc2)C(=O)/C1=C\c1cc(C)n(C)c1C | -9.6
O=C(CCn1nnc2ccccc21)N1CCN(c2ccc(F)cc2)CC1 | 3.0
C#CCOCCOCCOCCNc1nc(N2CCN(C(=O)[C@H]([C@@H](C)CC)n3cc(CCCCN)nn3)CC2)nc(N2CCN(C(=O)[C@H]([C@@H](C)CC)n3cc(CCCN=C(N)N)nn3)CC2)n1 | 10.5
O=C1c2ccccc2C(=O)N1CCOc1ccccc1 | 0.1
O=[N+]([O-])c1ccccc1S(=O)(=O)N1CCN(C2CCCC2)CC1 | 11.3* | TbREL1 confirm=3.6
Cc1ccc(-n2c(SCc3nc4ccccc4[nH]3)nnc2-c2ccccn2)cc1 | -0.1
CCOC(=O)Cc1nnc(NC(=O)c2ccccc2OCC)s1 | -2.5
COc1ccc(-c2noc(C3CCCN(C(=O)Nc4cc(C)cc(C)c4)C3)n2)cc1 (stereo not drawn) | 5.0
CSc1nnc(SCC(=O)N(C)c2c(N)n(Cc3ccccc3)c(=O)[nH]c2=O)s1 | 6.5
CC(C)(C)NC(=O)Cn1c(=O)oc2ccc(Cl)cc21 | 59.3* | TbREL1 confirm=5.2
CC[C@@H](C)[C@@H]1CN([C@@H](C)CN2CCC[C@H]2CN2C(N)=NC[C@@H]2Cc2ccccc2)C(=N)N1CCCC1CCCC1 | 2.6
COc1ccc(C(=O)c2c(C(F)(F)F)oc3c2C(=O)c2ccccc2C3=O)cc1OC | 3.7
Nc1[nH]c(C(=O)c2ccccc2)c(-c2ccc(Cl)cc2)c1C(=O)NCCC1=CCCCC1 | -2.2
O=C(O)CCC(=O)CCC(=O)c1ccccc1 | 7.5
O=C(NC1CCCCC1)c1ccc([N+](=O)[O-])cc1 | 0.8
C[C@H]1CN(C(=O)OC(C)(C)C)CCN1c1ccc(Br)c(C#N)c1 | -0.9
CCCNC(=O)C(=O)NCCC1=CCCCC1 | 1.3
CCC[C@H]1[C@@H](OC(=O)NCc2ccc(OC)c(OC)c2)CC[C@@]23CCCN2C(=O)CCC[C@@H]13 | -0.6
SMILES | TbREL1 inh | others
C=CCNC(=O)NCC1CCN(Cc2ccc(OC)cc2)CC1 | 6.3
C=CC[C@@H](Cc1ccc(F)cc1)C(=O)OC[C@@H]1CCCN1C(=O)[C@@H](CC=C)CC(=O)N(CCO)Cc1ccccc1 | -2.0
CCCCNC(=O)C1CCCN1C(=O)Nc1ccc(Cl)cc1 (stereo not drawn) | 0.0
O=C1c2cc([N+](=O)[O-])ccc2-c2ncccc21 | 1.0
CCn1c(COc2ccc(C)cc2)nnc1SCC(=O)Nc1ccc(C(=O)OC)cc1 | 3.0
Cc1n[nH]c(=S)n(NC(=O)/C=C/C(=O)Nn2c(=S)[nH]nc(C)c2=O)c1=O | 20.2* | TbREL1 confirm=15.4*
O=C(Nc1ccccc1F)O[C@@H]1CC[C@@]23CCCN2C(=O)CCC[C@H]3C1 | -3.3
Cc1cccc(-n2c(CNC(=O)COc3ccccc3)nnc2SCC(=O)Nc2nccs2)c1 | 2.9
Nc1ccc(-c2nc3ccc(-c4nc5ccccc5o4)cc3[nH]2)cc1 | 2.9
Cc1ccc(-n2c(SCC(=O)c3ccc(Br)cc3)nnc2-c2ccncc2)cc1 | -1.6
Cc1ccc(OCC(O)Cn2c(=N)n(CCN3CCCCC3)c3ccccc32)cc1 (stereo not drawn) | 8.8
Cc1ccc(NC(=O)NNC(=O)CCn2nc(C)c([N+](=O)[O-])c2C)cc1C | 1.7
COc1cc(C(=O)N2CCN(c3cccc(C)c3C)CC2)ccc1OCC(=O)N1CCOCC1 | 12.6* | TbREL1 confirm=0.3
O=C(/C=C/c1ccco1)Oc1cc(Br)cc(/C=N/NC(=O)c2ccccc2O)c1 | 0.1
O=C(c1sccc1Cl)N1CCC(n2nnc3ncccc32)CC1 | -1.2
Nc1ccc(-c2nc3ccc(N)cc3[nH]2)cc1 | 18.4* | TbREL1 confirm=36.3*
CC(=O)c1ccc(Nc2ccc(-c3ccccc3F)nn2)cc1 | 12.8* | TbREL1 confirm=2.5
COc1cc(C=Nn2c(-c3cc(-c4ccccc4)n[nH]3)n[nH]c2=S)ccc1OC(C)=O | -1.8
O=C(Nc1nc2c(s1)CCc1ccccc1-2)c1ccco1 | -0.4
Cc1cccc(C)c1N1C(=O)CC(N2CCN(S(=O)(=O)c3ccccc3F)CC2)C1=O (stereo not drawn) | 2.5
COc1ccc(C[C@@H]2CN3C(=NC[C@@H]3C)N2C[C@H](C)NC(=O)CCC2CCCCC2)cc1 | 6.1
COC(=O)C1=C(C)N(Cc2ccc(C(F)(F)F)cc2)C(=NCc2ccc3c(c2)OCO3)NC1c1ccccc1C(F)(F)F (stereo not drawn) | 17.4* | TbREL1 confirm=22.3*
CCC(C)N(C(=O)c1ccc(CNC(=O)c2cccc(Br)c2)cc1)C(C)CC (stereo not drawn) | -3.4
CCOC(=O)C(CC)n1cnc2c(nnn2-c2ccc(C)cc2)c1=O (stereo not drawn) | 18.6* | TbREL1 confirm=1.8
O=C(NCc1ccccc1CN1CCCC1)c1cc2cc(Cl)ccc2o1 | 12.1* | TbREL1 confirm=4.2
SMILES | TbREL1 inh | others
COc1cc2c(cc1NC(=O)CSc1nnc(-c3ccccn3)n1-c1ccccc1)oc1ccccc12 | 8.1
O=C(CSc1nnc(-c2cccs2)o1)Nc1cc(Cl)cc(Cl)c1 | 2.8
COc1ccc(-c2nc(CN3CCN(c4cc(C)nc(C)c4)CC3)c(C)o2)c2ccccc12 | 14.7* | TbREL1 confirm=9.9
CCOc1ccc(-n2c(SCC(=O)Nc3ccc(S(=O)(=O)Nc4nccs4)cc3)nnc2-c2ccncc2)cc1 | -7.7
CCn1c2ccccc2c2cc(NC(=O)CSc3nnc(-c4ccccc4)n3Cc3ccco3)ccc21 | -3.1
Cc1cc(C)n(CC(=O)N/N=C/c2ccc([N+](=O)[O-])s2)n1 | 1.5
CCCCNC(=O)NCC1CCN(Cc2ccc(OC)cc2)CC1 | 5.4
COc1ccccc1N1CCN(N=Cc2ccccc2Br)CC1 | -4.1
O=C(Cn1cnc2ccccc2c1=O)N1CCN(C(=O)C2CCCO2)CC1 (stereo not drawn) | 2.5
O=S(=O)(CC1NCCc2ccccc21)NCCc1ccccc1 (stereo not drawn) | 0.9
Cc1ccc(-c2c(C(=O)NC3CCCC3)oc(=O)c3ccccc23)cc1 | -0.7
O=C(c1ccccc1)c1c[nH]cc1-c1ccccc1 | -0.6
O=C(CSc1nnc(-c2ccco2)c(-c2ccco2)n1)Nc1ccccc1 | 24.4* | TbREL1 confirm=7.9
CCOc1ccc(CCNC(=O)Cc2ccccc2)cc1OCC | -3.4
CCn1c(NC(=O)c2ccc(C)cc2)c2ccccc2nc1=O | -4.1

Screening results: PubChem BioAssay, The Scripps Research Institute Molecular Screening Center
